Rows were chosen to be rich in hits. Some 27% of all compounds tested hit in one or more screens of this group.
CYP2C9 act – human CYP2C9 activators, primary screen, biochemical, luminescence; Cytochrome P450 2C9 (Homo sapiens), P11712; recombinant CYP2C9, luciferin-H conversion; hits give high values; factor 1 = untreated enzyme, 0 = blocked; activation factor at 5 µM; 96,000 compounds, 1.4% hits;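 active = activation factor of 2 or more for CYP2C9 at a 5 µM dose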;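 also: 0 = sulfaphenazole-blocked wells and 1 = vehicle-only wells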
Cav3 T inh – Cav3.2 calcium influx blockers – cell-based, Fluo-4 calcium fluorescence, FDSS, MLSMR library, primary screen. Voltage-dependent T-type calcium channel subunit alpha-1H (Homo sapiens), O95180. Cav3.2-expressing cells; hits give low values. B-score at 10 µM. 100,000 compounds, 4% hits;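 active = single-dose well whose peak fluorescence ratio is a statistical outlier from its plate by either plate-standardised score or position-corrected B-score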
CYP2C19 act – human CYP2C19 activators, primary screen, biochemical, luminescence; recombinant CYP2C19, luciferin-H EGE luminescence; hits give high values; 0 = fully inhibited enzyme, 1 = untreated enzyme; Cytochrome P450 2C19 (Homo sapiens), P33261; 96,000 tested, under 10 active; activation factor at 5 µM;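 active = activation factor of at least 2 at 5 µM in the primary screen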;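 also: 0 = wells with 2.5 mM tranylcypromine and 1 = vehicle-only wells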
CYP2C9 inhib – blockers of cytochrome P450 2C9 activity – biochemical, luminescence, ADME assay, primary screen; inhibition, % at 5 µM; 96,000 compounds, 20% hits; CYP2C9 Supersomes, luciferin-H conversion; P11712;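 active = blocking of liver enzyme CYP2C9 beyond about 50% at 5 µM, limit read from the data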
PTK2B oligo ant – antagonists of Pyk2 self-association, primary screen, Q293 cells, FERM NanoBiT luminescence, HTS | Protein-tyrosine kinase 2-beta (Homo sapiens), Q14289 | z-score (the deposit names both 25 µM and 10 µM) | hits give low values | 99,000 compounds, 0.83% hits;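 active = Z-score of -3 or lower, scaled per plate to the spread of control and sample wells; inactive = z-score above -3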;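 also: negative z-score means lost luminescence so less FERM oligomerization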
Target sequence (Q14289 whole entry, looked up): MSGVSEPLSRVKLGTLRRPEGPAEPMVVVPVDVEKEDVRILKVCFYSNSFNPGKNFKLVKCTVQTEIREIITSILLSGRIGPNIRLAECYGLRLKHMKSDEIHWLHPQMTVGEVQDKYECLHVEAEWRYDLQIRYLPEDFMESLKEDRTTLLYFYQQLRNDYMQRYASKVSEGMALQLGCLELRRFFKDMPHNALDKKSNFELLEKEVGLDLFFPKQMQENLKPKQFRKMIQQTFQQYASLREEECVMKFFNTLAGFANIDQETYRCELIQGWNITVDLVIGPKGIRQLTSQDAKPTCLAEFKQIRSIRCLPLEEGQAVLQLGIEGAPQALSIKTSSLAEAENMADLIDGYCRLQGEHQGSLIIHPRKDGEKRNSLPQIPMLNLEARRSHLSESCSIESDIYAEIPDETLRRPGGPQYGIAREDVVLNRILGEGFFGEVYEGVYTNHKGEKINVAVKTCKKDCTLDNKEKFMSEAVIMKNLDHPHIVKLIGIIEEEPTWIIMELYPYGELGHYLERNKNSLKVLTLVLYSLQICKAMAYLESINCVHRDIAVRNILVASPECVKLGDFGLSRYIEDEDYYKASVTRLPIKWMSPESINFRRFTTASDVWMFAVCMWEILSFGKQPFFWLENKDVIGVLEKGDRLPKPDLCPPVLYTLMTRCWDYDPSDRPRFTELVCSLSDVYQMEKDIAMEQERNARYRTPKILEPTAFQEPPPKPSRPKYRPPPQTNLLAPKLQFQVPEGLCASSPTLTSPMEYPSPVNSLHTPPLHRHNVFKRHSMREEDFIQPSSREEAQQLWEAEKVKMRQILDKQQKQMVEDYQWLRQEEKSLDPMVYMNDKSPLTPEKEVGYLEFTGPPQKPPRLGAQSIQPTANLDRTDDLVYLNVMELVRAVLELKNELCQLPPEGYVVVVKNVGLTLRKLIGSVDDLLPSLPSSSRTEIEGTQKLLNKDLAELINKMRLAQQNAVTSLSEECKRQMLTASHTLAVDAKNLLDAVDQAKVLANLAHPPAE
CYP2C19 inh – blockers of cytochrome P450 2C19 activity – biochemical, luminescence, ADME assay, primary screen; P33261; 96,000 compounds, 21% hits; AID 778, 2007; inhibition, % at 5 µM; CYP2C19 Supersomes, luciferin-H EGE luminescence, 30 min;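 active = CYP2C19 inhibition above a set limit at 5 µM in the primary screen, cut at about 50% in these data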;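 also: plate controls were negative control wells for no effect and 2.5 mM tranylcypromine positive control for full effect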
Active calls of the source: *.

`COc1ccc(C(=O)Cn2c(N3CCOCC3)nc3ccccc32)cc1OC` gave CYP2C9 act 1.1, CYP2C19 act 1.2, CYP2C9 inhib -5.9 and CYP2C19 inh -16.2.
For COc1cc(OC)cc(C(=O)NNC(=O)NC2CCCCC2)c1 the results were Cav3 T inh 0.532 and PTK2B oligo ant 0.22.
COc1ccc2c(c1)-c1c(ssc1=S)C(C)(C)N2 was read as Cav3 T inh -1.52 and PTK2B oligo ant -2.19.
`Cc1cccc(OCC(=O)N2CCC(c3ccccc3)C2)c1` (centres undefined) gave CYP2C9 act 0.9, Cav3 T inh -1.05, CYP2C19 act 0.5, CYP2C9 inhib 14.3, PTK2B oligo ant 0.1 and CYP2C19 inh 45.9.
CN(C)S(=O)(=O)c1cccc(NC(=S)Nc2cc(Cl)cc(Cl)c2)c1 was read as CYP2C9 act 0.6, CYP2C19 act 0.5, CYP2C9 inhib 37.6, PTK2B oligo ant 0.29 and CYP2C19 inh 45.1.
For C#CCOCCOCCOCCNc1nc(N2CCN(C(=O)[C@H](CCC(=O)O)n3cc(C(N)CC(C)C)nn3)CC2)nc(N2CCN(C(=O)[C@H](CCC(=O)O)n3cc(C(N)CC(C)C)nn3)CC2)n1 (some centres undefined) the results were Cav3 T inh 0.54.
Screening Cc1[nH]nc2c1C1(C(=O)N(Cc3ccc(Cl)cc3)c3ccccc31)C(C#N)=C(N)O2 (centres undefined) returned CYP2C9 act 0.1, Cav3 T inh -2.06, CYP2C19 act 0.1, CYP2C9 inhib 92.0*, PTK2B oligo ant -1.47 and CYP2C19 inh 88.8*.
Screening CSc1ccccc1NC(=O)c1cccnc1 returned CYP2C9 act 1.1, Cav3 T inh -1.12, CYP2C19 act 1.1, CYP2C9 inhib -13.1, PTK2B oligo ant 0.03 and CYP2C19 inh -7.7.
`O=C1CC2(CCCCC2)Oc2ccc(O)cc21` gave CYP2C9 act 0.8, Cav3 T inh 0.325, CYP2C19 act 0.4, CYP2C9 inhib 16.3, PTK2B oligo ant 0.74 and CYP2C19 inh 60.0*.
For Cn1cccc1Cc1nnc(SCC(=O)NCC2CCCO2)n1CCc1ccccc1 (centres undefined) the results were CYP2C9 act 1.1, Cav3 T inh 1.28, CYP2C19 act 1.1, CYP2C9 inhib -6.2, PTK2B oligo ant 0.27 and CYP2C19 inh -9.0.
Screening Cc1nnc(SCC(=O)c2cc(C)n(-c3ccc4c(c3)OCO4)c2C)s1 returned CYP2C9 act 0.2, Cav3 T inh -2.18, CYP2C19 act 0, CYP2C9 inhib 82.7*, PTK2B oligo ant 0.77 and CYP2C19 inh 97.2*.
`C=CCSc1nc2ccccc2n1C(=O)/C=C/c1cc(OC)c(OC)c(OC)c1` gave CYP2C9 act 0.2, CYP2C19 act 0.5, CYP2C9 inhib 77.8*, PTK2B oligo ant -1.74 and CYP2C19 inh 54.9*.
Screening Cn1c(Oc2ccccc2NCc2cc(Br)ccc2O)cc(=O)n(C)c1=O returned CYP2C9 act 0.1, CYP2C19 act 0.2, CYP2C9 inhib 94.8*, PTK2B oligo ant -3.06* and CYP2C19 inh 76.3*.
Screening Cc1cccc(/C(N)=N/OC(=O)c2cccs2)c1 returned CYP2C9 act 0.6, Cav3 T inh 0.146, CYP2C19 act 0.8, CYP2C9 inhib 37.6, PTK2B oligo ant -0.4 and CYP2C19 inh 22.5.
Screening O=C(N1CCN(c2ccccc2)CC1)C12CC3CC(CC(C3)C1)C2 returned CYP2C9 act 0.3, Cav3 T inh -1.6, CYP2C19 act 0.2, CYP2C9 inhib 66.6*, PTK2B oligo ant -0.99 and CYP2C19 inh 80.7*.
`O=C(c1ccccc1)N1CCC(c2nc3c(nnn3Cc3ccccc3Cl)c(=O)[nH]2)CC1` gave CYP2C9 act 0.4, Cav3 T inh -0.487, CYP2C19 act 0.6, CYP2C9 inhib 62.8*, PTK2B oligo ant -2.62 and CYP2C19 inh 39.8.
For COc1ccc(N(CC(=O)N/N=C/c2ccc(-c3ccc([N+](=O)[O-])cc3)o2)S(=O)(=O)c2ccc(C)cc2)cc1 the results were PTK2B oligo ant -0.43.
`COCC(=O)n1nc(-c2ccc(Cl)cc2)nc1NCc1ccc(F)cc1` gave CYP2C9 act 0.8, Cav3 T inh -0.244, CYP2C19 act 0.5, CYP2C9 inhib 16.5, PTK2B oligo ant -1.84 and CYP2C19 inh 47.6.
CCOc1ccc(-n2cc(C(=O)N3CCC(C)CC3)c3cc(OC)c(OC)cc3c2=O)cc1 was read as CYP2C9 act 0.8, Cav3 T inh 0.687, CYP2C19 act 0.8, CYP2C9 inhib 20.4, PTK2B oligo ant 0.51 and CYP2C19 inh 16.2.
Screening CCCS(=O)(=O)N1CCC(C(=O)NCCCOCC)CC1 returned CYP2C9 act 0.9, Cav3 T inh -2.88, CYP2C19 act 1, CYP2C9 inhib 8.3, PTK2B oligo ant 1.22 and CYP2C19 inh 0.9.
For OC(C#CCN1CCOCC1)(c1ccccc1)C1CC1 (centres undefined) the results were CYP2C9 act 1.1, Cav3 T inh 0.709, CYP2C19 act 0.4, CYP2C9 inhib -5.4, PTK2B oligo ant 0.74 and CYP2C19 inh 57.3*.
Cc1cccc(OCC(=O)N(C)CCc2ccccn2)c1 was read as CYP2C9 act 0.9, Cav3 T inh -0.0538, CYP2C19 act 0.3, CYP2C9 inhib 12.6, PTK2B oligo ant 1.52 and CYP2C19 inh 67.6*.
`O=S(=O)(c1ccc(Cl)cc1)N1CCC(O)(c2cccnc2)CC1` gave CYP2C9 act 1.8, Cav3 T inh 0.406, CYP2C19 act 0.4, CYP2C9 inhib -76.7, PTK2B oligo ant -0.71 and CYP2C19 inh 57.2*.
`COc1ccc(-c2nnc(SCC(=O)c3cc(C)n(Cc4cccs4)c3C)o2)cc1` gave CYP2C9 act 0.2, Cav3 T inh -0.206, CYP2C19 act 0.2, CYP2C9 inhib 77.8*, PTK2B oligo ant 0.66 and CYP2C19 inh 80.2*.
Screening O=C(COc1ccc(Cl)cc1Cl)NCCCCc1ccccc1 returned CYP2C9 act 0.8, Cav3 T inh -1.15, CYP2C19 act 0.5, CYP2C9 inhib 19.2, PTK2B oligo ant 1.48 and CYP2C19 inh 45.7.
Screening Cn1nnnc1SCc1cccc(CSc2nnnn2C)n1 returned CYP2C9 act 1, Cav3 T inh 0.21, CYP2C19 act 0, CYP2C9 inhib -2.0, PTK2B oligo ant -0.32 and CYP2C19 inh 97.6*.
For O=C(NCCOC(=O)c1ccc(S(=O)(=O)N2CCOCC2)cc1)c1cccnc1 the results were CYP2C9 act 0.8, Cav3 T inh -0.178, CYP2C19 act 1, CYP2C9 inhib 23.0, PTK2B oligo ant 0.6 and CYP2C19 inh 2.0.

Screens from PubChem BioAssay.
